Laboratory results from PubChem BioAssay (NCATS).
Values joined by “and” are separate entries in the source; they are usually repeats but may differ in a detail not shown here. Identical values can stand only once. Inconclusive results are not listed. Active and inactive are the calls of the source. Calls follow the shape of the dose curve; as a rule, active = well fitted curve in the direction sought with a large enough effect; inconclusive = small, poorly fitted or top-dose-only effect, or another doubt; inactive = no such curve, though single readings can be large or run the other way.
% is scaled to controls: 0 for no effect and ±100 for the full control effect; potency is read from the fitted curve at half-maximal effect.

Test: qHTS Assay for Identifying Gametocytocidal Compounds (AID 743244);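 as to max response: actives lower the fluorescent signal which means gametocytes are killed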
Settings: P. falciparum 3D7 stage III-V gametocytes, alamarBlue, 72 h; max response: active compounds read low
In short: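 Using 20,000 stage III–V 3D7 gametocytes per well, compounds were incubated 72 h under 37 °C/5% CO2. Viability was then assessed by 24 h alamarBlue reduction, measured fluorometrically at 525/598 nm.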
For `C[C@]12C=CC(=O)C=C1CC[C@@H]1[C@@H]2[C@@H](O)C[C@@]2(C)[C@H]1CC[C@]2(O)C(=O)CO`, the max response was 0.844% (inactive). In the case of `CC1(C)OC[C@@H](COC(=O)CCc2ccc(OC[C@@H](O)CNCCNC(=O)N3CCOCC3)cc2)O1`, the max response is reported as -9.37% (inactive) and -4.75% (inactive). For `CCOC(=O)c1cccc(N)c1`, the max response was -5.91% (inactive). For `CCN(CC)CCOC(=O)C(c1ccccc1)C1CCCCC1` (stereo unspecified), the max response was 15% (inactive). For `CN1C(CCl)Nc2cc(Cl)c(S(N)(=O)=O)cc2S1(=O)=O` (stereo unspecified), the max response was 12.5% (inactive). For `O=C(OCC(O)CO)c1ccccc1Nc1ccnc2cc(Cl)ccc12` (stereo unspecified), the max response was 7.94% (inactive). With `NC[C@H]1O[C@H](O[C@H]2[C@H](O)[C@@H](O[C@H]3O[C@H](CO)[C@@H](O)[C@H](N)[C@H]3O)[C@H](N)C[C@@H]2N)[C@H](N)[C@@H](O)[C@@H]1O` the max response was -18.8% (inactive) and 4.69% (inactive). For `Cc1ccnc(NS(=O)(=O)c2ccc(N)cc2)n1`, the max response was 9.97% (inactive). With `Cc1c(N(C)CS(=O)(=O)O)c(=O)n(-c2ccccc2)n1C` the max response was 18.3% (inactive). For `CC(C)(C(=O)c1cccnc1)c1cccnc1`, the max response was 4.59% (inactive). For `CCC(C(=O)OCCN(CC)CC)c1ccccc1` (stereo unspecified), the max response was -1.81% (inactive). With `CC(=O)OCC(=O)[C@@]12N=C(C)O[C@@H]1C[C@H]1[C@@H]3CCC4=CC(=O)C=C[C@]4(C)[C@H]3[C@@H](O)C[C@@]12C` the max response was -5.59% (inactive). For `CC(=O)Oc1ccc2c(c1)CC[C@@H]1[C@@H]2CC[C@]2(C)[C@@H](O)CC[C@@H]12`, the max response was 0.116% (inactive). In the case of `CC(=O)Nc1c(I)cc(I)c(C(=O)O)c1I`, the max response is reported as 44.8% (inactive). For `CO/N=C1\CN(c2nc3c(cc2F)c(=O)c(C(=O)O)cn3C2CC2)CC1CN` (stereo unspecified), the max response was -1.09% (inactive). For `C[C@]12CC[C@@H]3c4ccc(O)cc4CC[C@H]3[C@@H]1C[C@@H](O)[C@@H]2O`, the max response was 5.6% (inactive). For `COCc1c(C(C)C)nc(C(C)C)c(/C=C/[C@@H](O)C[C@@H](O)CC(=O)O)c1-c1ccc(F)cc1`, the max response was -6.56% (inactive). With `NC(=O)c1cc[n+](CC2=C(C(=O)[O-])N3C(=O)[C@@H](NC(=O)Cc4cccs4)[C@H]3SC2)cc1` the max response was 1.11% (inactive). In the case of `OC(CCN1CCCCC1)(c1ccccc1)c1ccccc1`, the max response is reported as 13.3% (inactive). For `Cc1cc(N)c2cc(NC(=O)Nc3ccc4nc(C)cc(N)c4c3)ccc2n1`, the max response was -2.17% (inactive). In the case of `Cc1ncc(CSSCc2cnc(C)c(O)c2CO)c(CO)c1O`, the max response is reported as -2.24% (inactive). In the case of `Cc1onc(-c2c(Cl)cccc2Cl)c1C(=O)N[C@@H]1C(=O)N2[C@@H]1SC(C)(C)[C@@H]2C(=O)O`, the max response is reported as -15.6% (inactive). With `CC(=O)OCC(=O)[C@@]1(O)CC[C@H]2[C@@H]3CCC4=CC(=O)C=C[C@]4(C)[C@H]3[C@@H](O)C[C@@]21C` the max response was -0.763% (inactive). With `CC(=O)Oc1ccc(C(=C2CCCCC2)c2ccc(OC(C)=O)cc2)cc1` the max response was 9.87% (inactive). In the case of `CCN1CCC[C@H]1CNC(=O)c1c(OC)ccc(Br)c1OC`, the max response is reported as -8.08% (inactive). In the case of `CC(C)=CCC1C(=O)N(c2ccccc2)N(c2ccccc2)C1=O`, the max response is reported as -12.9% (inactive). In the case of `CCCCCCC[N+](CC)(CC)CCCCc1ccc(Cl)cc1`, the Potency is reported as 3.55 µM (active). For `CC(=O)OCC(=O)[C@@]12OC(C)(C)O[C@@H]1C[C@H]1[C@@H]3C[C@H](F)C4=CC(=O)C=C[C@]4(C)[C@@]3(F)[C@@H](O)C[C@@]12C`, the max response was 1.24% (inactive). With `CC(Cc1ccccc1)(NC(=O)CN)c1ccccc1` (stereo unspecified) the max response was -4.06% (inactive). For `CCn1cc(C(=O)O)c(=O)c2cnc(N3CCCC3)nc21`, the max response was -1.94% (inactive). In the case of `CCCCCCCCCCCCCCCC[N+](C)(C)CC`, the Potency is reported as 14.1 µM (active). In the case of `C[C@@H]1C[C@H]2[C@@H]3C[C@H](F)C4=CC(=O)C(Cl)=C[C@]4(C)[C@@]3(F)[C@@H](O)C[C@]2(C)[C@@]1(O)C(=O)CO`, the max response is reported as 5.34% (inactive). With `CN(C)CCOc1ccccc1Cc1ccccc1` the max response was -21.1% (inactive). With `Cc1c(F)c(N2CCNC(C)C2)cc2c1c(=O)c(C(=O)O)cn2C1CC1` (stereo unspecified) the max response was -1.28% (inactive). With `CCOC(=O)OC(C)OC1=C(C(=O)Nc2ccccn2)N(C)S(=O)(=O)c2ccccc21` (stereo unspecified) the max response was -4.24% (inactive). With `C[C@]12CC[C@H]3[C@@H](CCC4=CC(=O)CC[C@@]43C)[C@@H]1CC[C@@H]2C(=O)CO` the max response was 8.05% (inactive).
